Most compounds without a hit are left out; they make up all but 10% or so of the library.
3T3 cytotox: cytotoxic compounds in NIH 3T3 cells; NIH 3T3 viability, CellTiter-Glo ATP luminescence, 48-72 h; Potency, µM (titrated, usually from 96.7 µM), for the others: at the highest dose activity change, negative = cytotoxicity, actives largely listed as inhibitors; 94,000 tested, 4.3% active; AID 1345082; note: % is set by controls: 0 for no effect and ±100 for the full control effect; nearly all actives have a fitted effect of over 55% in size
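Cytotoxicity was measured by CellTiter-Glo ATP luminescence after 48 or 72 h compound exposure at 37 °C. Mouse NIH 3T3 fibroblasts were seeded at 400 cells/well and dosed by 23 nL pin transfer.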
hNpr1 antagonist: human Npr1 receptor antagonism; 76,000 tested, 1.6% active; Potency, µM (series often up to 46.3 µM), without a hit: top-dose activity change, negative = inhibition, actives largely listed as inhibitors; HEK293 hNpr1 GloSensor cGMP, ANP-stimulated luminescence; P16066; calls by dose curve; note: % is set by controls: 0 for no effect and ±100 for the full control effect; nearly all actives have a fitted effect of over 60% in size
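Compound pre-incubated 30 min at room temperature on GloSensor-loaded HEK293 cells stably carrying hNpr1 and the pGS-40F cGMP biosensor. Stimulation uses hNppA at 0.1 nM final; luminescence is taken at baseline and 20 min post-agonist.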
FLuc inh-1: inhibitors of firefly (Photinus pyralis) luciferase; purified P. pyralis luciferase, luminescence, biochemical; Potency, µM (series often up to 115 µM), actives largely listed as inhibitors; 76,000 tested, 2.5% active; note: % is set by controls: 0 for no effect and ±100 for the full control effect; nearly all actives have a fitted effect of over 65% in size
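Purified 10nM P. pyralis luciferase with 10uM D-luciferin and 10uM ATP in 50mM Tris acetate pH 7.5, 10mM Mg acetate, 0.01% Tween-20, 0.05% BSA. qHTS titration; luminescence read by CCD imager.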
HEK293 tox: kills HEK 293 cells. HEK 293 viability, ATP luminescence (CellTiter-Glo), 48-72 h. 94,000 tested, 6.6% active. Potency, µM (series often up to 115 µM), for inactives: at the top dose activity change, negative = cytotoxicity, usual class: inhibitors; note: % is set by controls: 0 for no effect and ±100 for the full control effect; nearly all actives have a fitted effect of over 60% in size
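Read-out: CellTiter-Glo ATP luminescence. Cells: HEK 293, 250 cells/well. Exposure: 48 or 72 hr, 37 degree Celsius.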
GPT2 inh: blocks human glutamate pyruvate transaminase 2 | Recombinant GPT2, coupled pyruvate oxidase/HRP Amplex Red fluorescence | 100,000 tested, 0.25% active | Potency, µM (top dose mostly 57.7 µM), without a hit: top-dose activity change, negative = inhibition, usual class: inhibitors | Q8TD30; note: % is set by controls: 0 for no effect and ±100 for the full control effect; nearly all actives have a fitted effect of over 60% in size
Target sequence (Q8TD30 whole entry, looked up): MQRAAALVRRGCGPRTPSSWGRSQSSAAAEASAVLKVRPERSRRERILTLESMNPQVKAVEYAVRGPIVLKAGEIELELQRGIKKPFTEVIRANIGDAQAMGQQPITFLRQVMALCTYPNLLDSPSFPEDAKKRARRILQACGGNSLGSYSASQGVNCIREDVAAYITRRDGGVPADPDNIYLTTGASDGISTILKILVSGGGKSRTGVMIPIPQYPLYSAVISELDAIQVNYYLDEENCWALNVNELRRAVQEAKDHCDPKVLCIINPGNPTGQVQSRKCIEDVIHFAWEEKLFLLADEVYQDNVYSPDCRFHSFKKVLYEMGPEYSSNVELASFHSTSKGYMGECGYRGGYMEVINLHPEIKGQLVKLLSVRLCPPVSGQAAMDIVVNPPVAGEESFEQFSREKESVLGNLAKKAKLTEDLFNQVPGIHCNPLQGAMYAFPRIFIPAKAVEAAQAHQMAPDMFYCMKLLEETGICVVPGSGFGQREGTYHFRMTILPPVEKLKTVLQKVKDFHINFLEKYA
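GPT2 10ng/uL, a-KG 250uM, L-Ala 2mM, HEPES pH7.5 + 0.0001% Tween; 30 min RT. Then Amplex mix (PO/HRP/ThPP), 30 min RT dark, fluorescence. AOA 50uM used as positive control.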
FLuc SDR no ATP: stabilizes firefly luciferase without ATP | shares compounds with FLuc inh-1 | Purified FLuc-C-HiBiT, Nano-Glo HiBiT luminescence, no ATP | Potency, µM (top dose mostly 32.7 µM), inactives show top-dose activation (signal gain), usual class: activators | 1,300 tested, 7.8% active | AID 1963318; note: nearly all actives have a fitted effect of over 55% in size
FLuc SDR ATP: stabilizes firefly luciferase with ATP present; AID 1963319; Potency, µM (titrated, usually from 32.7 µM), inactives show top-dose activation (gain of signal), hits mostly activators; 1,300 tested, 8.7% active; shares compounds with FLuc inh-1; purified FLuc-C-HiBiT + ATP, HiBiT complementation luminescence;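 note: signal reports ligand binding via conformational change of the enzyme rather than luciferase catalysis; % of control where 0% means no effect; nearly all actives have a fitted effect of over 55% in size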
FLuc inh-2: firefly luciferase enzyme inhibition. Potency, µM (series often up to 32.7 µM), inactives show at the top dose activity change, negative = inhibition, usual class: inhibitors. AID 1963320. shares compounds with FLuc inh-1. 1,300 tested, 42% active. purified FLuc-C-HiBiT enzyme, luciferin luminescence; note: % is set by controls: 0 for no effect and ±100 for the full control effect; nearly all actives have a fitted effect of over 70% in size
* hit, by the source's call; i = inactive; ? = inconclusive; nt = no result shown; [ ] = remark or other dose. Unless noted, calls come from the whole dose curve; as a rule, active = well fitted curve in the direction sought with a large enough effect; inconclusive = small, poorly fitted or top-dose-only effect, or another doubt; inactive = no such curve, though single readings can be large; an effect the other way counts as inactive or inconclusive. Potency is the fitted concentration of half-maximal effect.

SMILES	3T3 cytotox	hNpr1 antagonist	FLuc inh-1	HEK293 tox	GPT2 inh	FLuc SDR no ATP	FLuc SDR ATP	FLuc inh-2
O=C(O)c1cccc(-c2noc(-c3cccc(F)c3)n2)c1	nt	nt	nt	nt	nt	?	0.007µM*	0.007µM*
Cc1ccc2c(n1)N(C)[C@H](CO)CCN(C(=O)Nc1ccccc1)C2	-14%[138 µM]	-3%[70.6 µM]	i	-8%[172 µM]	-1%[88.5 µM]	nt	nt	nt
COc1cccc(C(=O)Nc2ccc(-c3nc4ccccc4s3)c(O)c2)c1	nt	nt	nt	nt	nt	13%	9%	1%
Cc1noc(C)c1-c1cc2cc(C(C)C)oc2c(-c2ccc(CO)cc2)n1	?	-7%[70.6 µM]	i	?	-23%[88.5 µM]	nt	nt	nt
COc1ccc(CCNC(=O)c2nc3sccn3c2-c2ccc(OC)cc2)cc1	?	nt	nt	?	3%	nt	nt	nt
COc1cccc(CN2CCCC3(Cc4ccccc4CNC3=O)C2)n1 (stereo unspecified)	?	nt	nt	-24%	i	nt	nt	nt
CC1=C[C@@H](CNC(=O)CC2(CC(=O)O)CCCC2)[C@H](C(C)C)C[C@H]1Cc1nc2ccc(C)cc2[nH]1	-20%	-10%	i	-5%	-13%	nt	nt	nt
Cc1ccc(-c2cc3c(=O)n(CCNC(=O)c4ccccc4F)ccn3n2)c(C)c1	-18%	-13%	6.3µM*	?	i	?	?	7µM*
O=C(OCC1=CC(Cl)C(O)C(OC(=O)c2ccccc2)C1O)c1ccccc1 (stereo unspecified)	nt	nt	nt	nt	i	nt	nt	nt
COc1ccccc1Cn1c(-c2cccc(Cl)c2)nc(C)c(CCO)c1=O	?	0%	i	?	?	nt	nt	nt
O=C(CCC[C@H]1NC[C@@H]2C[C@H]1CN(Cc1ccccc1)C2)NCCCN1CCCc2ccccc21	-3%	-1%	i	-3%	-28%	nt	nt	nt
O=C1c2cnc(-c3ccc(Cl)cc3)nc2OCCN1CC1CC1	nt	nt	nt	nt	nt	24%[49.3 µM]	?	4µM*
N#Cc1cccc(-c2cn3cc(C(=O)NCc4cccc(Cl)c4)nc3s2)c1	-16%	nt	nt	?	-3%	nt	nt	nt
O=C(NC1CCN(c2cc(-c3ccc(F)cc3)[nH]n2)C1)c1cccc(Cl)c1 (stereo unspecified)	?	-16%	i	?	?	nt	nt	nt
CCn1ccnc1C1CCN(c2nc3ccccc3s2)CC1	-1%	?	3.2µM*	?	-2%	22%	16%	?
O=C(NCc1ccc2c(c1)OCO2)C1CCN(c2cc(C(F)(F)F)ncn2)CC1	?	?	10µM*	?	i	16%	17%	?
O=C(c1ccco1)N1CCc2c(nc(-c3ccc(F)cc3)[nH]c2=O)C1	?	-12%	i	3%	-8%	nt	nt	nt
COC(=O)c1c(-c2cccs2)csc1NC(=O)c1ccc(Br)cc1	nt	nt	nt	nt	nt	5%	4%	11µM*
CC(=O)N1CCC(N2CC3(C2)C(=O)N(Cc2ccccc2Cl)C(=O)[C@@H]2C[C@@H](O)CN23)CC1	-21%	8%	i	-7%	-8%	nt	nt	nt
O=C1N(CCc2ccccc2)CCOC12CCN([S+](=O)([O-])c1cccnc1)CC2	25µM*	6%[70.6 µM]	i	-23%[172 µM]	-9%[88.5 µM]	nt	nt	nt
COc1ccc(/C=C/c2ccc3c(c2)C(=O)N2CC[C@H](NC(=O)CCC(=O)O)[C@H]2C(=O)N3)cc1	-3%	5%	6.3µM*	-1%	-9%	?	?	?
CCC(=O)Nc1cc(-c2ccncc2)nn1-c1ccccc1	?	nt	nt	-8%[172 µM]	i	nt	nt	nt
C[C@@H]1O[C@@H](O[C@H]2[C@H](OC(C#N)c3ccc(O)cc3)O[C@H](CO)[C@@H](O)[C@@H]2O)[C@H](O)[C@H](O)[C@H]1O (stereo partly specified)	nt	nt	nt	nt	-3%[27.3 µM]	nt	nt	nt
Cc1cc(CNC(=O)C2(C(N)=O)CC2)c2[nH]c(-c3ccccc3)c(C)c2c1	?	?	13µM*	22µM*	-23%	26%	?	11µM*
CCCNC(=O)Cn1c(C)ccc(NC(=O)Nc2ccc(OC)cc2)c1=O	?	-17%	4µM*	-27%	i	?	?	6.2µM*
SMILES	3T3 cytotox	hNpr1 antagonist	FLuc inh-1	HEK293 tox	GPT2 inh	FLuc SDR no ATP	FLuc SDR ATP	FLuc inh-2
Brc1ccccc1-c1nc(-c2ccccc2)no1	nt	nt	nt	nt	nt	22%	?	3.5µM*
CCOc1ccc2nc(N3CCN(C(=O)c4ccco4)CC3)sc2c1	nt	nt	nt	nt	nt	24%	15%	?
Cc1ccc(C(=O)N2CCC(C(=O)N3CCCC(c4nc5ccncc5[nH]4)C3)CC2)cc1 (stereo unspecified)	-16%	nt	nt	-4%	?	nt	nt	nt
Cc1cccc(NC(=O)c2cc(-c3ccc4c(c3)OCCO4)on2)c1	nt	nt	nt	nt	nt	5µM*	?	0.44µM*
COC(=O)c1ccc2nc(CO[C@H]3CN(Cc4ccccc4C)C[C@H]3F)[nH]c2c1	?	-1%[70.6 µM]	?	?	?	nt	nt	nt
Cc1cccc(-c2noc([C@@H]3C[C@@H](O)CN3Cc3cccc(C#N)c3)n2)c1	?	-15%[70.6 µM]	?	?	4%[88.5 µM]	nt	nt	nt
COC(=O)[C@@H]1C[C@H](NC(=O)CCCc2cccs2)CN1C	1%	1%	i	-16%	2%	nt	nt	nt
CC(NC(=O)c1cccc2c1CCN2C(=O)Nc1ccccc1)c1cccnc1 (stereo unspecified)	-21%	-28%	6.3µM*	?	i	18%	3.1µM*	1.8µM*
CCC(C)NC(=O)c1cc2n(n1)CC(c1ccc3c(c1)OCO3)OC2 (stereo unspecified)	?	-6%	i	?	1%	nt	nt	nt
COCCn1c(C)cc(C(=O)N2CCCC(Cc3noc(-c4cnccn4)n3)C2)c1C (stereo unspecified)	-21%	16%	i	-27%	i	nt	nt	nt
COc1ccc(C(=O)N2CCC3(CC(C(C)C)=NO3)C2)cc1 (stereo unspecified)	0%	nt	nt	1%	i	nt	nt	nt
O=C(NCCN1CCOCC1)c1cc(-c2ccc(Cl)cc2Cl)c2nncn2n1	?	nt	nt	?	i	nt	nt	nt
CCOC(=O)[C@@H]1[C@@H](OC(N)=O)C(=O)N(Cc2ccccc2)C12CCN(C(=O)C(C)C)CC2	?	nt	nt	i	nt	nt	nt	nt
Cc1ccc(-c2cc3c(=O)n(CCNC(=O)c4cc(Cl)ccc4F)ccn3n2)cc1C	1%	-1%	i	0%	-4%	nt	nt	nt

Compound activity as filed in PubChem.
